Legend:
Test in all cases: DAPPL (digital affinity profiling via proximity ligation, sequencing); 10 mM Tris-HCl pH 7.5, 50 mM NaCl, 1 mM DTT, 4% glycerol, room temperature, 30 min; GST-TFs on glutathione beads, 16-mer random dsDNA library, 0.1% formaldehyde crosslink after washing; high values mean tight binding
Conditions in all cases: protein: recombinant; tags: N-terminal GST; dsDNA, one strand shown
ERG = biological target: T1, ERG (Homo sapiens, UniProt P11308 1-479)
T1 sequence: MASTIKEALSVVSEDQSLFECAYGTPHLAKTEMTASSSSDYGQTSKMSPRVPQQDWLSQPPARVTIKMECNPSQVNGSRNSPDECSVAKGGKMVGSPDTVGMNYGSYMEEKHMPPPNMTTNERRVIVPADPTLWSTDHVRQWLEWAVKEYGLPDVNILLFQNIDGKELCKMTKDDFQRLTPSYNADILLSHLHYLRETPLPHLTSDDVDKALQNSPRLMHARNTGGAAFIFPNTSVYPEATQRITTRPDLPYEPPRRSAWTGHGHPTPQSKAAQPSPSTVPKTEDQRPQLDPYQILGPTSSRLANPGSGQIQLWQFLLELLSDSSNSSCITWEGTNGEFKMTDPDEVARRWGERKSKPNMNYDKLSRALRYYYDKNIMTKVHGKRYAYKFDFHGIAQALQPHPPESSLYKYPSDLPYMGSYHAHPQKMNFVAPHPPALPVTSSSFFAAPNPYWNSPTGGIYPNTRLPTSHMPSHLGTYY
How it was run: (§1)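 Yeast served to express human transcription factors as GST fusions, which were then captured on glutathione beads and labelled with DNA barcodes. Pooled with a tag-only sample, they were incubated with 200 nmole of a 16-mer random double-stranded DNA library for 30 min at room temperature in Tris/NaCl/DTT/glycerol buffer, washed, crosslinked with 0.1% formaldehyde, ligated by proximity, amplified by PCR and sequenced. Dividing each hexamer's read frequency for a factor by its frequency for the tag-only sample gives the binding signal.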

ELF1 = ELF1 (Homo sapiens, UniProt P32519 1-619)
Sequence of ELF1 (P32519 whole entry): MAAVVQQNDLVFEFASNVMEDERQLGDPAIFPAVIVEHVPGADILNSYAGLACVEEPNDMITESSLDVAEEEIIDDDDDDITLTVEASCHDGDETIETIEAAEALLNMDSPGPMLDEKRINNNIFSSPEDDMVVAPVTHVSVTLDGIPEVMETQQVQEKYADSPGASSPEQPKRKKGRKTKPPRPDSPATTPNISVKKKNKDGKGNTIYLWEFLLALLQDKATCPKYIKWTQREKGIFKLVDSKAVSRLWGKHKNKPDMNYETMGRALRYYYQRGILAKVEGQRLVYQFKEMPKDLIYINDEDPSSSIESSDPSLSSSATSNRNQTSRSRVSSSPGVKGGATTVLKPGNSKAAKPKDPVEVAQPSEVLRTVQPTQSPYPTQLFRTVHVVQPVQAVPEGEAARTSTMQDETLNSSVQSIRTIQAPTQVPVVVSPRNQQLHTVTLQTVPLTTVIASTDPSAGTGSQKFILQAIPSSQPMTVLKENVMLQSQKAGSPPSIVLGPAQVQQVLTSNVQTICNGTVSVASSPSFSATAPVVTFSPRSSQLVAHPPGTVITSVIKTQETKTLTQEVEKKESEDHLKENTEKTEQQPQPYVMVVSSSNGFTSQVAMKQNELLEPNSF
How it was run: as §1

EHF = biological target: T2, EHF (Homo sapiens, UniProt Q9NZC4 1-300)
T2 sequence: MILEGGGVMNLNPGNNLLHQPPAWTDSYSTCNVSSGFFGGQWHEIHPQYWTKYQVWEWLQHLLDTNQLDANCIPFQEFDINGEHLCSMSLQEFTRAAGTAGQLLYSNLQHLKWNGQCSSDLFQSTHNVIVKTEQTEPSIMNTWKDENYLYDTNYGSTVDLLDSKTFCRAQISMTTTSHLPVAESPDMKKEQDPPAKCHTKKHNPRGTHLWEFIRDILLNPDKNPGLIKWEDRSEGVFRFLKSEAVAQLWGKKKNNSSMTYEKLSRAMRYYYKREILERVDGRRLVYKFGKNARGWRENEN
How it was run: as §1

SPIB = SPIB (Homo sapiens, UniProt Q01892 1-262)
Sequence of SPIB (Q01892 whole entry): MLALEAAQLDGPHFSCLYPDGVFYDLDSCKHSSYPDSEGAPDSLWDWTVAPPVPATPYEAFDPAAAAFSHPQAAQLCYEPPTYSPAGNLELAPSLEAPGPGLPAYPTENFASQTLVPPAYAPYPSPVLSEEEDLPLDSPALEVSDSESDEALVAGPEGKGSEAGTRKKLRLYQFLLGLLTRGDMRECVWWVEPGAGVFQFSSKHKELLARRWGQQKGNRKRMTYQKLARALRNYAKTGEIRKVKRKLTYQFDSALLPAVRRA
How it was run: as §1

ELF3 = biological target: T3, ELF3 (Homo sapiens, UniProt P78545 1-371)
T3 sequence: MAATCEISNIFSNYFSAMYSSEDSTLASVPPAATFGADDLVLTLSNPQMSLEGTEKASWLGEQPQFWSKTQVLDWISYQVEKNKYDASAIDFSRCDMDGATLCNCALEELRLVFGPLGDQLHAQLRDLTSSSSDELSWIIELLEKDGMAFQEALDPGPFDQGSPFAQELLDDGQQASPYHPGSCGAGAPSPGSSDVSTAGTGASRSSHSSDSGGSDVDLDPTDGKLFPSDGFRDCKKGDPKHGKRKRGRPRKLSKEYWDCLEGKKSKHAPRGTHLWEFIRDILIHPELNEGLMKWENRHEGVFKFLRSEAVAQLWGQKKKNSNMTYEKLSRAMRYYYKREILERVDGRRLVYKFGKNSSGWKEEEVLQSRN
How it was run: as §1

ETV1 = ETV1 (Homo sapiens, UniProt P50549 1-477)
Sequence of ETV1 (P50549 whole entry): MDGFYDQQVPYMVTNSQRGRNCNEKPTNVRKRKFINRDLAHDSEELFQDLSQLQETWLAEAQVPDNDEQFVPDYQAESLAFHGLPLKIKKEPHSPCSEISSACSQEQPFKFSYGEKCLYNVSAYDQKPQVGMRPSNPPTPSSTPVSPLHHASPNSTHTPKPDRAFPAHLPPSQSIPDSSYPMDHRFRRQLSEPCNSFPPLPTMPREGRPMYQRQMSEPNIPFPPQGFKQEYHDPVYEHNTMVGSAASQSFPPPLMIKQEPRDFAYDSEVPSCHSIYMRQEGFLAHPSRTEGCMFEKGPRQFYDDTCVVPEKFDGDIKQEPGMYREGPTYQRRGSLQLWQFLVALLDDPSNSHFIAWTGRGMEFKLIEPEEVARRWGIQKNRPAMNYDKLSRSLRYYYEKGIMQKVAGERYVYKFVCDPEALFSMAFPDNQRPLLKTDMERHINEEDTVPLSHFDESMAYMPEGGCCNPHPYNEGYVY
How it was run: as §1

ELK1 = biological target: T4, ELK1 (Homo sapiens, UniProt P19419 1-428)
T4 sequence: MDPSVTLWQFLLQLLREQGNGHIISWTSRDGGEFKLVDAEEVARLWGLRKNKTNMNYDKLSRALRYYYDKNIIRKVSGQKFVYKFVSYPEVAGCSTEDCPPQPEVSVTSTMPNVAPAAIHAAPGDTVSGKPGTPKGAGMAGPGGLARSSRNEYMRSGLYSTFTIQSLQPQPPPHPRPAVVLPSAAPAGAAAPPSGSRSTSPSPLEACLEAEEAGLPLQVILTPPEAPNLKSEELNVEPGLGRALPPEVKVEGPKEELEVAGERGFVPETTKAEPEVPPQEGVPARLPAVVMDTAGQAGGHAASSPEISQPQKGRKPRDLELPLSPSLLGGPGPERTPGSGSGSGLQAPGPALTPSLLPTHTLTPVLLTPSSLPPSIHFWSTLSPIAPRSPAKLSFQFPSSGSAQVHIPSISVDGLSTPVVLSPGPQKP
How it was run: as §1

GABPA = biological target: T5, GABPA (Homo sapiens, UniProt Q06546 1-454)
T5 sequence: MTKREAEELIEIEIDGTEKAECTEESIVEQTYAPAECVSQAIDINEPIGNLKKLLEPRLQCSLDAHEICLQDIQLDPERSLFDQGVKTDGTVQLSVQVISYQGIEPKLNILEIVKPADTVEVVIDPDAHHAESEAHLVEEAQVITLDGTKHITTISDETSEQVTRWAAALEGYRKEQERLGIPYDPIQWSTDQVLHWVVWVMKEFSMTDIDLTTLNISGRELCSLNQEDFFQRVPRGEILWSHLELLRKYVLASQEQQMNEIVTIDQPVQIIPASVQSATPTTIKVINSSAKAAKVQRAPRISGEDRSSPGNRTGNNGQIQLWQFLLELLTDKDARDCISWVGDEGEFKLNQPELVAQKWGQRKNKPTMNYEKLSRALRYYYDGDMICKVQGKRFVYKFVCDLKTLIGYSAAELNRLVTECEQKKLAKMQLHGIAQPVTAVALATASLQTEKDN
How it was run: as §1

SPI1 = SPI1 (Homo sapiens, UniProt P17947 1-270)
How it was run: as §1

ELK3 = biological target: T6, ELK3 (Homo sapiens, UniProt P41970 1-407)
T6 sequence: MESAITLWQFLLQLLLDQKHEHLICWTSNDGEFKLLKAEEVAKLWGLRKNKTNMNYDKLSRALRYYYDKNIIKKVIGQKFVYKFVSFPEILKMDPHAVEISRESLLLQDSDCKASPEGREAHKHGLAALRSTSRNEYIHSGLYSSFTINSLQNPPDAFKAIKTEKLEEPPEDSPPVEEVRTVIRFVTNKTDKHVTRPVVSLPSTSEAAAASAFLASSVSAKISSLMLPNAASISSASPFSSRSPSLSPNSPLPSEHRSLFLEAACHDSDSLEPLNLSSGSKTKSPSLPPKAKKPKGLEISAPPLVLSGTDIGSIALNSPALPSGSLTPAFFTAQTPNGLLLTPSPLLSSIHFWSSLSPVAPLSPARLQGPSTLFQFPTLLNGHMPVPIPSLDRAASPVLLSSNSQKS
How it was run: as §1

SPIC = biological target: T7, SPIC (Homo sapiens, UniProt Q8N5J4 1-248)
T7 sequence: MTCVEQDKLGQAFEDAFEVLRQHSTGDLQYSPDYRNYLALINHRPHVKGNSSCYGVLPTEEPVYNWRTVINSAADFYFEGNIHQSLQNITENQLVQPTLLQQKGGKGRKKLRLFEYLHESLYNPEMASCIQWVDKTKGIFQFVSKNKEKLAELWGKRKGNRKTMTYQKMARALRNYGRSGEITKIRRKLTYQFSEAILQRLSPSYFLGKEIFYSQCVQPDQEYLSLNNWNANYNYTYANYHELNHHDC
How it was run: as §1

ELF4 = ELF4 (Homo sapiens, UniProt Q99607 1-663)
Sequence of ELF4 (Q99607 whole entry): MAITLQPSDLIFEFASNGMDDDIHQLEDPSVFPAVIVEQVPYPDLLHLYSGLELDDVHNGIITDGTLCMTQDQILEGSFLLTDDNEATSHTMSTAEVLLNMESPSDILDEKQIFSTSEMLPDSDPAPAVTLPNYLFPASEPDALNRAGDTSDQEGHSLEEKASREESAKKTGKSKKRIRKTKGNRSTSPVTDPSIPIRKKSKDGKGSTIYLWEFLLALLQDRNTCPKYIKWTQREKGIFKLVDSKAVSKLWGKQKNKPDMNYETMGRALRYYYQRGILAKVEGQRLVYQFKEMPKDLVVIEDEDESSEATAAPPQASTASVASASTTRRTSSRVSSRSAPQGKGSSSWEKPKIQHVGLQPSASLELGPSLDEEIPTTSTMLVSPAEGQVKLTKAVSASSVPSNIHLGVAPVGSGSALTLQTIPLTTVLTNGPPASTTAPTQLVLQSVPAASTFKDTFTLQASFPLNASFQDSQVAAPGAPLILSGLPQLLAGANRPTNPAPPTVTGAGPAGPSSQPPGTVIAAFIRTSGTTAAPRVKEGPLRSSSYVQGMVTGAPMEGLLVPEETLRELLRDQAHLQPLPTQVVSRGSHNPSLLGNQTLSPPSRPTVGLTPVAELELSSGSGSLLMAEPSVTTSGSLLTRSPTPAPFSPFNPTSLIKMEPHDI
How it was run: as §1

ELK4 = biological target: T8, ELK4 (Homo sapiens, UniProt P28324-2 1-405)
T8 sequence: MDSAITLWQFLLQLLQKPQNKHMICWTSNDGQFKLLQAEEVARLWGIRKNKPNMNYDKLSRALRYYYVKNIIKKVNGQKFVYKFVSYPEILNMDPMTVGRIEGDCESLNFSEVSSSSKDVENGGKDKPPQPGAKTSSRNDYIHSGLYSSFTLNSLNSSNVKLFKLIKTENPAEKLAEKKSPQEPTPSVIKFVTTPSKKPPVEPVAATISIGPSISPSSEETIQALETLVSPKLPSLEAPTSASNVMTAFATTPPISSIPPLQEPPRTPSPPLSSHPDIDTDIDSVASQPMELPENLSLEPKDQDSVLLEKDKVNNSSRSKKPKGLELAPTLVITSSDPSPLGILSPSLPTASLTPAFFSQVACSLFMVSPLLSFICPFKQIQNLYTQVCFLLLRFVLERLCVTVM
How it was run: as §1

ERF = biological target: T9, ERF (Homo sapiens, UniProt P50548 1-548)
T9 sequence: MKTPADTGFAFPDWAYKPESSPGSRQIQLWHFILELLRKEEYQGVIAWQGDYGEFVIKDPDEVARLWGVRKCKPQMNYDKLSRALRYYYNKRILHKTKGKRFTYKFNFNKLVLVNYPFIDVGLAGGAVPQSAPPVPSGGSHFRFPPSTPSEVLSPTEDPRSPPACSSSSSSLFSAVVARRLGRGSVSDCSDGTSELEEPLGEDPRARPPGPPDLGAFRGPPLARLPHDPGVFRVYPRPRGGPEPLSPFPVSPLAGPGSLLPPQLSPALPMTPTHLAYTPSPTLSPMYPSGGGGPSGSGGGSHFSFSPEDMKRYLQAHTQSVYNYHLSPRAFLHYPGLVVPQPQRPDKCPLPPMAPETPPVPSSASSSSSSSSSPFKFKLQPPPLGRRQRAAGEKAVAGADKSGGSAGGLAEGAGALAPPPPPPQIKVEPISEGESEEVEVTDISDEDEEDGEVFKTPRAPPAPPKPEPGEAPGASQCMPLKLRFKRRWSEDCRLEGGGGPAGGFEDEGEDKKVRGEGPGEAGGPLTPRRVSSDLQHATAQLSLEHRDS
How it was run: as §1

ETV3 = biological target: T10, ETV3 (Homo sapiens, UniProt P41162-2 1-143)
T10 sequence: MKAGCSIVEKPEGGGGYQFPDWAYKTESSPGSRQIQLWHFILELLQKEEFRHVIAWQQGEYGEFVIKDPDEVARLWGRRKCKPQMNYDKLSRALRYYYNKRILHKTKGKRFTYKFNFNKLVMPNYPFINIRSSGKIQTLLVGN
How it was run: as §1

Sequence: TGGAAC
- binding signal (ERG): 1.02 fold enrichment (6-mer frequency, TF over GST control)
- binding signal (ELF1): 1 fold enrichment (6-mer frequency, TF over GST control)
- binding signal (EHF): 1.04 fold enrichment (6-mer frequency, TF over GST control)
- binding signal (SPIB): 1.04 fold enrichment (6-mer frequency, TF over GST control)
- binding signal (ELF3): 1.05 fold enrichment (6-mer frequency, TF over GST control)
- binding signal (ETV1): 1.04 fold enrichment (6-mer frequency, TF over GST control)

Sequence: GTACTG
- binding signal (ELK1): 1.02 fold enrichment (6-mer frequency, TF over GST control)
- binding signal (GABPA): 1.04 fold enrichment (6-mer frequency, TF over GST control)
- binding signal (ERG): 1.09 fold enrichment (6-mer frequency, TF over GST control)
- binding signal (ELF1): 1.12 fold enrichment (6-mer frequency, TF over GST control)
- binding signal (EHF): 1.06 fold enrichment (6-mer frequency, TF over GST control)
- binding signal (SPI1): 1.04 fold enrichment (6-mer frequency, TF over GST control)
- binding signal (SPIB): 1 fold enrichment (6-mer frequency, TF over GST control)
- binding signal (ELK3): 1.08 fold enrichment (6-mer frequency, TF over GST control)
- binding signal (SPIC): 1.04 fold enrichment (6-mer frequency, TF over GST control)
- binding signal (ELF4): 1.05 fold enrichment (6-mer frequency, TF over GST control)
- binding signal (ELK4): 1.15 fold enrichment (6-mer frequency, TF over GST control)
- binding signal (ELF3): 1 fold enrichment (6-mer frequency, TF over GST control)
- binding signal (ETV1): 1.02 fold enrichment (6-mer frequency, TF over GST control)
- binding signal (ERF): 1.02 fold enrichment (6-mer frequency, TF over GST control)
- binding signal (ETV3): 1.11 fold enrichment (6-mer frequency, TF over GST control)
